Data from PubChem BioAssay AID1508600 (Functional Genomics Laboratory (NCATS/FGL), 2020).
Among all 53,000 sequences or so, about 3,700 (7%) were called active. The entries come from a sample that favours actives as a whole. Values without a mark were called inactive.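 How the source made its calls: active means gene knockdowns whose robust z-score for IL-1 alpha signal is at least 2 or at most -2, so actives lie on both sides; inactive means the rest.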

experiment: Components of the Cytosolic LPS Sensing Pathway: Gene Identification via Genome-wide siRNA Screen; settings: RAW264.7 macrophages, IL-1a HTRF, actives lie on both sides, screened at 100 nM (by protocol), cells primed 5 h with Pam3CSK4 first;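 further: robust z of the log signal after scaling to non-targeting control siRNA wells of the plate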
Method in brief: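 Mouse macrophage line RAW264.7 is transfected with siRNA (100 nM final), grown 48h, primed with TLR ligand Pam3CSK4 5 h and given intracellular LipidA 24 h. IL-1a in supernatant is read by HTRF and viability by luminescence.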

In order of falling z-score:
1. GGAAUCAUUGACGUAAUCATT against Chil3  1.99
2. GGAAGCAUUGAUUUUCAUCTT against Prok2  1.82
3. GGACCAUGCUGGAUACUAUTT against Yrdc  1.74
4. GGUCGGUUGCUUUAGUGAATT against Magee2  1.42
5. CCAAACUUAAGCCUAUUCUTT against Mme  1.32
6. CGCCUACUGCUUCAGGAUATT against Cgrrf1  1.27
7. GGAUAACCUAUCGAAUCUCTT against Dsg4  1.26
8. GGAGACUCCAACUACUUCATT against Sycp1  1.23
9. CGUACAAAGGUAGUAUACCTT against Pi4k2a  1.1
10. GGAACUGGAAAACUUCAAATT against Mrvi1  1.04
11. GGCAGACUCUGCCUACUUATT against Utf1  1.01
12. GGAUGUAAAAUGCAGUUUATT against Tmsb4x  0.855
13. GGAAGUUGGUUAUACUCGUTT against Lins1  0.822
14. GGAAUGUUAACAAAGAGCATT against Sgcb  0.8
15. GGAACAUCCAUGUAUUCAATT against Ube2l3  0.76
16. GGCAAUCAUGUGGACUUCATT against C230071H18Rik  0.714
17. GGAAAACCAUGAAGCCAUGTT against Dnase1l3  0.69
18. GGGACAACAUGGAUUCAAGTT against Sult1c2  0.685
19. GGGAGUUCCAAUCAUUCUUTT against 2200002J24Rik  0.667
20. CGUGCUAGUGACCAUUUACTT against Limch1  0.625
21. GGAGUUUCCAUCACGAAGATT against Bmp4  0.574
22. GCAUCUCUCUACCAUUGACTT against Frmd8  0.538
23. CGAGAUGGGAGAUUGAAAUTT against Ms4a8a  0.47
24. GGAAGUUGACAAAAUAGUGTT against Dlgap5  0.389
25. GGCUGUACCAAUCUGACACTT against Pvalb  0.318
26. GUGACACCUUUAUGGAGAGTT against Olfr1271  0.267
27. GGGCAAAAUCGUGUCAAGCTT against Dpp9  0.253
28. CCUGAAGAAAGAAUCCCUATT against Nobox  0.241
29. CCAGUGGUAUGAGGUUGAATT against Cpne3  0.238
30. GGAGACUCCUUACGGCAAATT against Bnip1  0.227
31. GCUCUAACGUAUGAUGCCATT against Nde1  0.206
32. GUUCCUGCUGAUCAAGGACTT against Nsmce3  0.2
33. CCUAAUGUUUAGAUCCAUATT against Gcm2  0.11
34. GCGACAACUUAAAGACCGGTT against Cand2  0.0878
35. GGGCAGAAAAUCAUUUGUUTT against Anxa11  0.0839
36. GGGUAUGAUGUGAUUGCUCTT against Eif4a2  0.0435
37. GGUCUAUGUACUGUCCUGATT against Otop2  0.0413
38. GGAUCUUCGUACUAGAGGCTT against Cenpx  0.0358
39. GGUUGAAACGAGUUUUGAATT against Zbtb5  0.00556
40. GGAAAUCGAUUCUCAUGAUTT against St6gal2  0.00146
41. GGAGAAGAGAAUAGAAGAATT against Ren1  -0.0528
42. GCAAGCAGACUUGUCCUUCTT against Hnrnpc  -0.155
43. GCAACAAAUUUGAAUCAGATT against Chic2  -0.185
44. GGAUCAACCUAGAAGCUUGTT against Strada  -0.192
45. GUCUUAUACACGUGUGGACTT against Cklf  -0.198
46. GGAGUAUAUCUCGUUUAUATT against Ube2e2  -0.221
47. GGAUUGCCCUGUUGUGGUGTT against Snx17  -0.227
48. GCAGAGCGAUUAUAUGGACTT against Rnpepl1  -0.308
49. GGAGGAAGACAUUGUGUGUTT against Tnfrsf11b  -0.309
50. GGCUAAAUAUGUGAUUAGUTT against Maob  -0.311
51. GGACUCAUCUUUAUUAUUCTT against Olfr393  -0.324
52. GGAUCAAGAAUUAAUGUCUTT against Nes  -0.349
53. CCAUUAAGAUCCGAAGUAUTT against Lrrc58  -0.36
54. GCUAAAGUGACCUUAAAACTT against Phactr4  -0.382
55. GCGGAAUUUGGUUUCUAUUTT against Etv2  -0.432
56. GACAGGCGGCCUUCCGAGATT against Hyi  -0.479
57. GCGAUACAACUCUUAUGACTT against Dennd5b  -0.521
58. GGUGUAUCUGUUCUGUUAATT against Impg1  -0.559
59. GCUUUAAACUGAGUGAUAATT against Zfp451  -0.564
60. CCUCGUCGAGUGGAAAAUUTT against Pxylp1  -0.574
61. GGCCAUCGCACUUAAACUUTT against 1700123K08Rik  -0.578
62. GGAAUCUAGCUGAGAAAAUTT against Lepr  -0.62
63. GCAGCUUUAGGUCCAUUCGTT against Pkd2l2  -0.696
64. CCCUAUCAACUGAUCUUUUTT against Scml2  -0.732
65. CGAGCUGUUAGAAUUCAGATT against Jakmip1  -0.818
66. GCAUGACAGGAAACUCUCUTT against Olfr1308  -0.825
67. GGAUAGCUCAUGAUGCUGUTT against Usp13  -0.885
68. GCCAAAACUCUGUUAGAUATT against Anapc7  -0.931
69. GGGAGAUUGGAAACAAAAATT against Hsd3b4  -0.935
70. GGCUCAUGUAAGAUAAUUATT against Kcns3  -1.03
71. CCUGUACCCGAACAUACCATT against Fabp12  -1.06
72. AUAACCUAACUCACAACAATT against Olfr304  -1.06
73. GGGAUAACACUCCUGUUUUTT against F630111L10Rik  -1.06
74. GGGAAACACCUGGGUGCUUTT against Ctrl  -1.07
75. CCCAAUGAUCCUAACCAUUTT against Zfp459  -1.08
76. GGCUCUAUAUCCAGCAGCATT against Srst  -1.1
77. GGACUAUGUGGCCCAGUGUTT against Nat8f5  -1.11
78. GCACAUGGGAGACUAUGAATT against Necab2  -1.14
79. GGAAGAGGAGGUGACAUACTT against Exd1  -1.15
80. GGUUAUAUCCAUGUGACACTT against Nkg7  -1.15
81. GGAGAGAAUGGACCAUCUCTT against Rnase10  -1.16
82. CCACAUCAAGUCUAUCAUCTT against Ryr1  -1.19
83. CGAUUACUUGGAAAACCAATT against Ifne  -1.21
84. CCGAUGAUCAGAGAAACAGTT against Prkar2b  -1.25
85. CCUACAGUACUUCAAGCGGTT against Hip1  -1.37
86. CGUGAAGGAAACUUUUCAGTT against Prmt9  -1.45
87. GCAACUGAGGCUUUCUUUGTT against Copg1  -1.53
88. GGCCGAAUUGUGUCUUGGUTT against Dnmt3a  -1.71

In the case of GGAGCACAAUUCAAAUUCATT against Zbtb6, the z-score was 2.06 (active).
For GGACUACUUUAAGGAUUGGTT against Tfip11, the z-score was -2.97 (active).
In the case of GCCGCUUAUAUGUAUCGCUTT against Adipoq, the z-score was 2.54 (active).
With “GUCACUGAAUUUCUCCUCUTT against Olfr104-ps” the z-score was -2.28 (active).
With GGAUAUCCGUGAGAUUUCATT against Timm9 the z-score was 3.7 (active).
For CCCACUCUUUGUGUACUGATT against Olfr262, the z-score was -2.1 (active).
In the case of GGUCAUCCUCAAGUCUCCUTT against Stmn3, the z-score was -2.28 (active).
With CGGGCUCUUGUAGAUUUCATT against Ccdc86 the z-score was 3.22 (active).
For GGUUCUCAUACAUAAACAATT against Mri1, the z-score was -2.87 (active).
In the case of GCACCUGAUUAAGUUGCAUTT against Med15, the z-score was -2.11 (active).
In the case of GGGCGACACAAGGUUUUUGTT against Kif3a, the z-score was 2.61 (active).
For GGAAACAACAACUGUCACATT against Defb40, the z-score was -2.13 (active).
With GCACAGGACUGAUGCUAAGTT against Wdr91 the z-score was 2.92 (active).
In the case of GGCUCUUCCAACAGUUCUUTT against Grk1, the z-score was 2.07 (active).
With GGACACCAAUCACAUUUGATT against Cngb3 the z-score was -2.21 (active).
In the case of GGUGGUCUCCUACAAUGCCTT against Olfr1451, the z-score was 2.3 (active).
In the case of GGAAGAAGAACUGAAGACATT against Ctnnbl1, the z-score was 2.22 (active).
With GGAGAUUGACAUUAGCAACTT against Rps6ka2 the z-score was 3.02 (active).
With GGCCAUCUAAUGACCUUCATT against Madd the z-score was -2.7 (active).
For GGGCUGAGGAGAAAAUGCATT against Meg3, the z-score was -2.37 (active).
